KDM5B inhibitor – blocks human KDM5B histone demethylase activity | Q9UGL1 | KDM5B demethylase, FDH-coupled NADH fluorescence (FDH is formaldehyde dehydrogenase) | Potency, µM (titrated, usually from 57.7 µM), most hits filed as inhibitors | 2.6% of 220,000 active; active = well fitted inhibition curve with a large enough effect; note: nearly all actives have a fitted effect of over 70% in size
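Measured: NADH fluorescence change, 30 min, RT. System: KDM5BΔAP 200 nM final, H3K4me3 peptide, α-KG, Fe(II), ascorbate, NAD⁺ plus FDH, pH 7.5 HEPES. Compounds: titrated, 10 min pre-incubation with enzyme.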
Hits are given with their value; ! = repeats disagree. The entries come from a sample that favours hits as a whole.

What do the screens show for `Cc1ccc(CNC(=O)C2CCN(Cc3nc(-c4cccc(Br)c4)oc3C)CC2)cc1`?
KDM5B inhibitor: inactive

How did COc1cccc(C(=O)NCc2nnc3cc(-c4nc(C)no4)ccn23)c1 do in these assays?
KDM5B inhibitor: 28µM

How did COc1cccc(CNC(=O)[C@@H]2C[C@@H](O)CN2C2CCN(C(=O)c3cc(C)n(C)n3)CC2)c1 do in these assays?
KDM5B inhibitor: inactive

Results for COc1ccccc1N1CCN(C(C(=O)O)c2c[nH]c3cc(NC(=O)CCC(=O)O)ccc23)CC1 (centres undefined) ?
KDM5B inhibitor: inactive

How did CCOC(=O)/C=C1/CCC(C=O)=C1N1CCOCC1 do in these assays?
KDM5B inhibitor: inactive

How did CCC1CCCCN1CCCNC(=O)c1sc2nc(C)cc(C)c2c1-n1cccc1 (centres undefined) do in these assays?
KDM5B inhibitor: inactive

How did CC(=O)Nc1cccc(NC(=O)C(=O)NCCc2sc(-c3ccccc3)nc2C)c1 do in these assays?
KDM5B inhibitor: inactive

How did COc1ccc(NC(=O)Nc2ccc(C)n(CC(=O)Nc3ccc(C)c(C)c3)c2=O)cc1 do in these assays?
KDM5B inhibitor: 18µM

Results for CCCC(=O)Nc1ccc(-c2csc(NC3CC3)n2)cc1 ?
KDM5B inhibitor: inactive

What do the screens show for `COc1ccccc1N1CCN(c2ncc3c(n2)CCCC3=O)CC1`?
KDM5B inhibitor: inactive

Results for COc1ccc(CCNC(=O)c2c(C)noc2-c2ccc3c(c2)OCO3)cc1OC ?
KDM5B inhibitor: 28µM

Results for c1ccc2oc(-c3ccnc4ncnn34)cc2c1 ?
KDM5B inhibitor: inactive

Results for CCCCn1nnnc1CSc1nnc(-c2ccccc2)n1-c1ccc(F)cc1 ?
KDM5B inhibitor: inactive

Results for Cc1ccc(-c2nc(C(=O)N3CCN(c4cccc(C)c4)CC3)no2)cc1 ?
KDM5B inhibitor: inactive

What do the screens show for `CCc1ccccc1CN1CCC2(Cc3ccccc3CNC2=O)C1` (centres undefined)?
KDM5B inhibitor: inactive

How did Fc1ccc2[nH]cc(CCNC(=S)Nc3ccc(Nc4ccccc4)cc3)c2c1 do in these assays?
KDM5B inhibitor: inactive

How did CC1(C(=O)NCc2cccnc2)CCCc2cnc(Nc3ccccc3)nc21 (centres undefined) do in these assays?
KDM5B inhibitor: inactive

How did CC(C)(C)OC(=O)Nc1cccc(C(=O)NCC(c2cccs2)N2CCOCC2)c1 (centres undefined) do in these assays?
KDM5B inhibitor: inactive

What do the screens show for `CNC(=O)[C@@H]1CN(S(=O)(=O)c2cccc(Cl)c2)C[C@H]1C1CCN(C)CC1`?
KDM5B inhibitor: inactive

Results for COc1ccc(NC(=O)N2CCOC(c3ccc(Cl)cc3)C2)c(C)c1 (centres undefined) ?
KDM5B inhibitor: inactive

Results for COCCN1Cc2ccc(Nc3cccnc3)nc2C(C)(C(=O)NCc2ccncc2)C1 (centres undefined) ?
KDM5B inhibitor: 25µM

How did COc1ccccc1CNC(=O)C(C)C do in these assays?
KDM5B inhibitor: inactive

How did Cc1ccc(CC(=O)NC(C)c2ccncc2)cc1C (centres undefined) do in these assays?
KDM5B inhibitor: inactive

Results for CCCn1c(SCC(=O)O)nc2c1c(=O)[nH]c(=O)n2C ?
KDM5B inhibitor: inactive

What do the screens show for `CC1(C)CC(=O)C2=C(C1)OC(N)=C(C#N)C2c1cccc2ccccc12` (centres undefined)?
KDM5B inhibitor: inactive

What do the screens show for `CCOc1ccc(-c2nc(C3CC(=O)N(c4ccc(F)c(Cl)c4)C3)no2)cc1OCC` (centres undefined)?
KDM5B inhibitor: 32µM

Results for Cc1cccc(C)c1NC(=O)CSc1ncc(-c2ccc(F)cc2)o1 ?
KDM5B inhibitor: inactive

How did CCOc1ccc(CCNC(=O)Cn2cccc2-c2nc(-c3ccc(F)cc3)no2)cc1OCC do in these assays?
KDM5B inhibitor: inactive

Results for CC(C)c1nc(CNC(=O)c2ccc(N3CCCC(C(N)=O)C3)nc2)no1 (centres undefined) ?
KDM5B inhibitor: inactive

How did NC(=O)Cc1c[nH]c2ncc(-c3ccc(Cl)cc3)cc12 do in these assays?
KDM5B inhibitor: 20µM

What do the screens show for `CCn1ccc2oc(C)c(C(=O)N3CCN(c4ccc(F)cc4)CC3)c2c1=O`?
KDM5B inhibitor: inactive

How did CC(C)c1nc2c(c(-c3ccc(Cl)cc3)n1)CCN(Cc1ccnn1C)CC2 do in these assays?
KDM5B inhibitor: inactive

What do the screens show for `CCN1CCC(N(Cc2ccc3c(c2)OCO3)C(=O)Nc2ccc(C)c(C)c2)CC1`?
KDM5B inhibitor: inactive

What do the screens show for `CN(C)c1ncc2c(n1)C(C)(C(=O)NCCCn1ccnc1)CCC2` (centres undefined)?
KDM5B inhibitor: 35µM

What do the screens show for `Cc1cccc(C(=O)N2C[C@@H]3CCCN4CCC[C@@H]([C@H]34)[C@H]2CCCC(=O)NCC2CC2)c1`?
KDM5B inhibitor: inactive

Results for O=C(Nc1cnc2ccccc2c1)c1cccc(S(=O)(=O)N2CCN(c3ccccc3)CC2)c1 ?
KDM5B inhibitor: inactive

Results for CC(=O)Nc1ccc(S(=O)(=O)N[C@H]2CO[C@H]3[C@@H]2OC[C@H]3OC(=O)Nc2ccc(C(C)=O)cc2)cc1 ?
KDM5B inhibitor: inactive

How did COc1ccc(-c2cnc3n[nH]c(-c4ccc(OC)c(F)c4)c3n2)cn1 do in these assays?
KDM5B inhibitor: inactive

How did NC(=O)C1CCN([C@H]2[C@@H]3OC[C@@H](O3)[C@@H](NCc3ccccc3)[C@@H]2O)CC1 do in these assays?
KDM5B inhibitor: inactive

Results for CC(C)NC(=O)c1ccc(Cl)c(Cl)c1 ?
KDM5B inhibitor: inactive

How did COCCCNC(=O)c1nc2nc(-c3ccccc3)c(Cl)cc2n1C do in these assays?
KDM5B inhibitor: inactive

Results for CN(C)c1ccc(-n2cnc3cccnc32)cc1 ?
KDM5B inhibitor: inactive

What do the screens show for `CCc1cc(Nc2ccc(OC)cc2)n2ncnc2n1`?
KDM5B inhibitor: inactive

What do the screens show for `CC(C)(Oc1nn(Cc2cccc(Cl)c2)c2ccccc12)C(=O)NCCc1cnc[nH]1`?
KDM5B inhibitor: inactive

Results for COC1C(=O)N(c2cccc(F)c2)C12CCN(S(=O)(=O)Cc1ccccc1)CC2 (centres undefined) ?
KDM5B inhibitor: inactive

Results for COc1ccc(CN2C[C@H]3CN(Cc4cccc(OC)n4)CCN3C2=O)cc1 ?
KDM5B inhibitor: inactive

What do the screens show for `COC(=O)[C@@H]1Cc2c([nH]c3ccccc23)[C@H]2C[C@H](NCCNC(C)=O)C[C@@H](c3ccccc3)N21`?
KDM5B inhibitor: 28µM

How did O=C(NCc1ccc2c(c1)OCO2)C(=O)NCC(c1ccco1)N1CCN(c2ccccc2)CC1 (centres undefined) do in these assays?
KDM5B inhibitor: inactive

Results for CCC(CC)C(=O)NC1CCN(c2cnn(CC)c(=O)c2)CC1 ?
KDM5B inhibitor: inactive

How did COc1ccc(-c2nc(C)nc3c2CCN(CC2CC2)CC3)cc1 do in these assays?
KDM5B inhibitor: 40µM

What do the screens show for `CCC(=O)Nc1ccc(C(=O)Nc2cccc(C)c2)cc1`?
KDM5B inhibitor: inactive

Results for O[C@H]1[C@H](NCc2ccc(Cl)cc2)[C@@H](c2ccc(N3CCOCC3)nc2)C[C@H]1O ?
KDM5B inhibitor: 40µM

Results for CCc1nn(-c2ccc(OC)cc2)c(Oc2ccccc2F)c1CCC(=O)NCCOC ?
KDM5B inhibitor: 25µM

Results for CCc1nc(NC(=O)C[C@H]2NC(=O)c3ccccc3NC2=O)n[nH]1 ?
KDM5B inhibitor: inactive

What do the screens show for `O=C(CN1C(=O)CC(c2ccccc2)Sc2ccccc21)Nc1ccc(Br)cc1` (centres undefined)?
KDM5B inhibitor: inactive

Results for O[C@H]1[C@H](NCc2cnc3ccccc3c2)[C@@H](c2ccc(N3CCOCC3)nc2)C[C@H]1O ?
KDM5B inhibitor: inactive

What do the screens show for `CC(C)CNC(=O)c1ccc2c(c1)CCCN2C(=O)c1cccc(Cl)c1`?
KDM5B inhibitor: inactive

What do the screens show for `O=[S+]1([O-])NCC2(CCCN(Cc3c(F)cccc3F)C2)Oc2ncccc21` (centres undefined)?
KDM5B inhibitor: inactive
